# Results as given in PubChem BioAssay (Tox21).
# Records with an inconclusive call do not appear. Where a call stands in place of a potency, no number is given. The source made the active and inactive calls. The call rests on the fitted dose curve; in most records, active means well fitted inhibition curve with a large enough effect in the repeat runs; inconclusive means weak or mixed curves, or effect the other way; inactive means no such curve, though single readings can be large or run the other way.
# Biological target: Androgen receptor (Homo sapiens) (UniProt P10275)
# Sequence (P10275 whole entry, looked up): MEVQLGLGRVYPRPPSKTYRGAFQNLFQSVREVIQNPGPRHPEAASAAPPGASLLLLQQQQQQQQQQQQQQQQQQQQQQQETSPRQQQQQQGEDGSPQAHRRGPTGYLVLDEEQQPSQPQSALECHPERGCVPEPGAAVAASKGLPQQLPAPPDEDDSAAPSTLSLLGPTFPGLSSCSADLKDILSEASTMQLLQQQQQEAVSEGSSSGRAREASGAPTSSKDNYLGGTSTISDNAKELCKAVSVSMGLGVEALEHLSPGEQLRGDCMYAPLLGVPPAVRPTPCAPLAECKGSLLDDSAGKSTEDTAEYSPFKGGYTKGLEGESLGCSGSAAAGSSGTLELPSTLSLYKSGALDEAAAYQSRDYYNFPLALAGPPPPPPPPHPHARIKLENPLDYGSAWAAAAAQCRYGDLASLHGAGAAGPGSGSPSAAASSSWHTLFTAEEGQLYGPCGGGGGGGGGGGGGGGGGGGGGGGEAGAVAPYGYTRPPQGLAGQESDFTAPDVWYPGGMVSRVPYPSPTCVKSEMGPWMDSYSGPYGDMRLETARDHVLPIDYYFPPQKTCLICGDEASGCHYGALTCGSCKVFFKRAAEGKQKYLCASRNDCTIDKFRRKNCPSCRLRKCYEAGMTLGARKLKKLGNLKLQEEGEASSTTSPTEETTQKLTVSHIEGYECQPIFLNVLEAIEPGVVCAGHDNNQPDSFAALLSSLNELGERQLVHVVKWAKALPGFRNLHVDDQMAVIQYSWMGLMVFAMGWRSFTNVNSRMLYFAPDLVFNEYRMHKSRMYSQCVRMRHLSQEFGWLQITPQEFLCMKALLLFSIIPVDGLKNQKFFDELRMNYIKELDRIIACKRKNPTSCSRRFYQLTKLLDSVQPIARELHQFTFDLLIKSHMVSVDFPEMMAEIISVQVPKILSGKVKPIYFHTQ
# Experiment: qHTS assay to identify small molecule antagonists of the androgen receptor (AR) signaling pathway using the MDA cell line (AID 743042; further: nearly all actives have a fitted effect of over 55% in size)
# Conditions: MDA-kb2 AR-luc, MMTV luciferase, R1881 antagonist, 16 h; series mostly up to 70.3 µM
# Method in brief: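 MDA-kb2 breast carcinoma cells carrying MMTV-luciferase (AR/GR responsive) were co-treated with compounds and the agonist R1881 for 16 h at 37C. Inhibition read as ONE-Glo luminescence; CellTiter-Fluor fluorescence measured in parallel for cytotoxicity.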
row,Structure (SMILES),Potency
1,Nc1nc(N)c2nc(-c3ccccc3)c(N)nc2n1,inactive
2,Cc1ccccc1Cl,inactive
3,Cc1ccc(C(C)C)cc1,inactive
4,CO[Si](CCCNCCN)(OC)OC,inactive
5,OCC(O)CS (stereo unspecified),inactive
6,CCCOCC(C)O (stereo unspecified),inactive
7,CCCN(CCC)C(=O)SCC,inactive
8,O=[N+]([O-])c1cc(C(F)(F)F)ccc1Cl,inactive
9,CC(C=O)Cc1ccc(C(C)(C)C)cc1 (stereo unspecified),inactive
10,CC(C)(CO)CO,inactive
11,O=[N+]([O-])c1ccccc1C(F)(F)F,inactive
